The values that follow come from PubChem BioAssay.

Unmarked numbers belong to inactive results. How the calls were made is not given here.

Sequence of Pantothenate synthetase (Mycobacterium tuberculosis (strain ATCC 25618 / H37Rv)) (P9WIL5 whole entry, looked up): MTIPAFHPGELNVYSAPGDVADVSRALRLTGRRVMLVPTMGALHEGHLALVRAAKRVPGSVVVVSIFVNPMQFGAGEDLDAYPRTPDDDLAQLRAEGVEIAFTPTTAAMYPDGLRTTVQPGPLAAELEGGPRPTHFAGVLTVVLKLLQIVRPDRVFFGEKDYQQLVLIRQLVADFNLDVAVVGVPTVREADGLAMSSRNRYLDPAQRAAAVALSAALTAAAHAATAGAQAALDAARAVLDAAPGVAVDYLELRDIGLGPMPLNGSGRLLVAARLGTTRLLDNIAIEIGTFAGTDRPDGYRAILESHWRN

This experiment addresses Pantothenate synthetase (Mycobacterium tuberculosis (strain ATCC 25618 / H37Rv)) (UniProt P9WIL5). Description: Recombinant Mtb pantothenate synthetase (PanC) inhibitors, coupled enzyme, confirmatory (AID 375).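 Further: 0% = full reaction with vehicle and 100% = no enzyme background.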 The settings on record: coupled enzyme assay; at 10 µM, stronger effect = higher value.
`CCC1CCCCN1C(=O)C1CC(c2cc(Cl)c(OC)cc2OC)=NO1` (stereo not given): the inhibition was 1%.

On to `Cc1ccc(N(CC2=NCCN2)c2cccc(O)c2)cc1`, for which the inhibition is 1%.

Take `Cc1nn(-c2ccc(Cl)cc2)c2sc(C(=O)N3CCN(c4ccccn4)CC3)cc12`: the inhibition was 4%.

With `CCOCCCNC(=O)CCNS(=O)(=O)c1ccc(C)cc1`, the inhibition is 2%.

For `O=S(=O)(Nc1ccccn1)c1ccc(Oc2ccccc2)cc1`, the inhibition was 1%.

`CC(C)Sc1nc2c(c(=O)n1-c1ccc(F)cc1)SCC2`: the inhibition was 1%.

With `CCCNc1nc2c(c(=O)n(C)c(=O)n2C)n1Cc1cccc(C)c1`, the inhibition is 0%.

Consider `C=CCN=C1SCC(=O)N1S(=O)(=O)c1ccc(C)cc1`, for which the inhibition is 0%.

Take `COc1ccccc1NC(=O)NCc1ccc2c(c1)OCO2`: the inhibition is 1%.

Turning to `CC(C)(C)NC(=O)CN(C(=O)CS(=O)CC(=O)Nc1ccc(F)cc1)c1ccc(Cl)cc1` (stereo not given), the inhibition was 0%.

`N#Cc1c(N)nc(SCc2ccncc2)c(C#N)c1-c1cccs1`: the inhibition was 11%.

Take `COc1ccccc1-c1c(C)nn2c(N3CCC4(CC3)OCCO4)cc(C)nc12`: the inhibition is 5%.

`COc1ccc(N2CCN(CCCNC(=O)C3CCCN(S(=O)(=O)c4cnc[nH]4)C3)CC2)cc1` (stereo not given): the inhibition was 0%.

Take `COC(=O)c1ccc(CSc2nc(-c3ccc(OC)cc3)nc3c2c(=O)n(C)c(=O)n3C)o1`: the inhibition is 10%.

In the case of `Cc1ccc2c(c1)CCCN2C(=O)Nc1ccc2c(c1)OCO2`, the inhibition was 2%.

For the compound `Nc1c(Sc2ccccc2)c(=O)[nH]c(=O)n1Cc1ccccc1`, the inhibition was 0%.

As for `CCn1cc(C(=O)N2CCOCC2)c(=O)c2cc(S(=O)(=O)N(C)C3CCCCC3)ccc21`, the inhibition was 0%.

For the compound `CCOC(=O)N1CCN(C(=O)c2cccn3c(=O)c4sccc4nc23)CC1`, the inhibition was 0%.

Turning to `Cc1ccc2nc(C3CCN(CC(=O)N4CCCCCC4)CC3)[nH]c2c1`, the inhibition is 0%.

As for `Cc1cc(C(F)(F)F)nc(SCC(=O)NC2=NC(=O)C(C)S2)n1` (stereo not given), the inhibition is 2%.

On to `CC1(C)CNC(=O)c2sc(N3CCOCC3)nc2C1`, for which the inhibition is 0%.

In the case of `COc1ccc(C(=O)N2CCN(S(=O)(=O)c3cc(Cl)ccc3OC)CC2)cc1`, the inhibition was 5%.

`Cc1ccnc(NC(=O)CCC(=O)N(CC(=O)NC(C)(C)C)C2CCCC2)c1`: the inhibition was 0%.

`CCOc1ccc(N(CC(=O)Nc2cccc(OC)c2)S(=O)(=O)c2c(C)noc2C)cc1`: the inhibition is 11%.

Turning to `Cc1ccc(-c2oc3ccccc3c(=O)c2O)cc1`, the inhibition was 0%.

As to `COc1cccc(N2CCN(CC(=O)Nc3nnc(-c4ccccc4)s3)CC2)c1`, the inhibition was 3%.

Regarding `Cc1ccc(OCCN2CCN(C(=O)CCC(=O)Nc3nnc(C)s3)CC2)cc1`, the inhibition is 1%.

With `Cc1ccccc1OCCn1c(=O)oc2ccccc21`, the inhibition was 2%.

For the compound `CCc1c(C(=O)Nc2ncn(Cc3cccc(C)c3)n2)csc1C`, the inhibition is 4%.

As for `CCOC(=O)c1sc2nc(N3CCCC3)c3c(c2c1N)CC(C)(C)OC3`, the inhibition was 0%.

Take `CCOC(=O)CSc1nc2sc(C)c(C)c2c(=O)n1C`: the inhibition is 0%.

With `COc1ccc(Cl)cc1Nc1nc(C)cc(=O)[nH]1`, the inhibition is 3%.

`O=C(Nc1nncs1)c1ccccc1NS(=O)(=O)c1cccs1`: the inhibition is 0%.

Turning to `O=C(CN1CCCC1)Nc1ccc(NC(=O)Nc2ccccc2)cc1`, the inhibition is 0%.

With `Nc1ccc(S(=O)(=O)c2ccc(N)cc2)cc1`, the inhibition is 0%.

As to `COC(=O)c1ccc(CSc2nc3c(cnn3-c3ccc(F)cc3)c(=O)[nH]2)o1`, the inhibition was 4%.

Consider `Cc1nc(SCC(=O)Nc2ccccc2C(F)(F)F)c2c(=O)n(C)c(=O)n(C)c2n1`, for which the inhibition is 4%.

As to `Cc1ccc(C)c(Cn2c(=O)n(CCC(=O)NCc3ccco3)c(=O)c3sccc32)c1`, the inhibition is 9%.

For `O=S(=O)(c1ccc2nc(Cc3cccc(C(F)(F)F)c3)[nH]c2c1)N1CCOCC1`, the inhibition was 0%.

As for `CCC(=O)Nc1c(C#N)c2nc3ccccc3nc2n1-c1ccccc1C`, the inhibition is 16%.

Broadly, the inhibition is how much of the control response was suppressed.
